An excerpt weighted towards active compounds, which were near 3.5% of everything screened.
Myeloid diff MLP – induction of myeloid progenitor differentiation, primary screen, cell-based, flow cytometry, MLPCN library; ER-HoxA9 myeloid progenitors, lysozyme-GFP differentiation; calls only at 10 µM; actives 1% (n = 360,000);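 active = normalized GFP-positive differentiation at or above the plate's own cutoff, the solvent-only control mean plus 3 SD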;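 also: cells exposed to compound for four days before flow analysis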
ATG4B inh – ATG4B protease inhibitors, primary screen, biochemical, fluorescence, uHTS; Cysteine protease ATG4B (Homo sapiens), Q9Y4P1; AID 504462, 2011; inhibition, % at 8.33 µM; actives 0.51% (n = 340,000); ATG4B cleavage of LC3-PLA2, NBD-HPC fluorescence, 1 h; in the data active = inhibition above about 40%
Target sequence (Q9Y4P1 whole entry, looked up): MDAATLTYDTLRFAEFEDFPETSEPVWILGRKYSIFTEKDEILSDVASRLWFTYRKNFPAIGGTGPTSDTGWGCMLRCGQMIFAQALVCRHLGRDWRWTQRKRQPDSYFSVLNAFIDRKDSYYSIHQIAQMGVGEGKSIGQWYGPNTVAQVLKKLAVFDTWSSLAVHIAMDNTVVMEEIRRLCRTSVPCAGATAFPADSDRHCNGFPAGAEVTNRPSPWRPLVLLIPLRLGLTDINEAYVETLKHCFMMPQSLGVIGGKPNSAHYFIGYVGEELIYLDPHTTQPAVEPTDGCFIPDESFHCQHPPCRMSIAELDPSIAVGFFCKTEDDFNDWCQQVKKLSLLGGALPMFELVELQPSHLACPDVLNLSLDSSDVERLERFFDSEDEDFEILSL
CHRM1 antagonist – human M1 muscarinic receptor antagonists, primary screen, CHO-K1 cells, Fluo-8 calcium fluorescence, 1536-well; actives 1.3% (n = 360,000); inhibition, % at 3 µM; CHO-K1 hM1, ACh EC80 antagonist;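 active = percent inhibition above its own plate's cutoff, namely the mean of that plate's compound wells plus 3 SD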;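 also: peak over basal fluorescence ratio during 140 s after agonist addition; 0% = ACh EC80 plus DMSO and 100% = DMSO alone without agonist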
M1 ag – human M1 muscarinic receptor agonists, primary screen, Fluo-8 calcium fluorescence, CHO-K1 cells, HTS; CHO-K1 hM1, agonist mode; 0% DMSO, 100% acetylcholine EC100; activation, % at 3 µM; actives 0.33% (n = 360,000);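 active = activation above the run's mean compound activation plus 3 SD, cut at about 16% in these data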;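 also: peak over basal fluorescence ratio within a 140 s kinetic read after compound addition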
M1 PAM – human M1 muscarinic receptor positive allosteric modulators, primary screen, CHO-K1 cells, Fluo-8 calcium fluorescence, 1536-well | Muscarinic acetylcholine receptor M1 (Homo sapiens), P11229 | activation, % at 3 µM | actives 0.088% (n = 360,000) | CHO-K1 hM1, ACh EC20; 0% = ACh EC20, 100% = maximal ACh; in the data active = activation above about 19%, passing the limit was not always enough
SKN-1 inh – suppressors of acrylamide-induced Pgst-4::GFP reporter in worms, primary screen, SKN-1 inhibitor project, whole organism, uHTS, GFP/RFP fluorescence ratio, strain VP596. actives 0.49% (n = 360,000). AID 624304, 2012. C. elegans VP596 Pgst-4::GFP/RFP ratio, 24 h. inhibition, % at 21.8 µM;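 active = interference check ratio from 0.5 to 1.5 plus GFP to RFP signal ratio inhibition reaching or exceeding a fixed threshold, cut at about 30% in these data, passing the limit was not always enough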
* hit, by the source's call; i = inactive; u = inconclusive; x = no result given; + = active, no number; ! = not confirmed by another sample.

SMILES	Myeloid diff MLP	ATG4B inh	CHRM1 antagonist	M1 ag	M1 PAM	SKN-1 inh
Oc1cccc(/C=C/c2ccc3cccc(O)c3n2)c1	i	-9	-3	-1	1	46*
O=C(Nc1ccn(CCCN2CCN(Cc3ccc(F)cc3)CC2)c(=O)n1)OCc1ccccc1	i	x	39*	-10	-26	3
Cc1cccc(NC(=O)c2nc[nH]c2C(=O)NCCCCCNC(=O)OC(C)(C)C)c1	i	-5	-20	-3	10	7
O=C(/C=C/Nc1cccc(F)c1)c1ccco1	i	-3	13	-2	5	35
Cc1cc(C)c(S(=O)(=O)N2CCN(c3ccc([N+](=O)[O-])c(-n4nc(C)cc4C)c3)CC2)c(C)c1	i	-3	6	-4	-2	8
Cn1c(=O)c2[nH]c(Cc3cccc(O)c3)nc2n(C)c1=O	i	2	-16	-4	5	6
CC[C@@H](C)[C@@H]1CN([C@@H](C)CN2CCC[C@H]2CN2C(N)=NC[C@H]2CC(C)C)C(=N)N1CCc1ccc(Cl)c(Cl)c1	i	4	39*	-13	-39	-13
CC(C)(C)C(=O)NCCn1ccc2ccccc21	i	-8	1	-4	3	22
Nc1c(-c2ccc(C(F)(F)F)cc2)nc2ncccn12	i	x	x	x	x	24
CCOC(=O)C1=C(CC)Nc2ccccc2N=C1NC(=O)c1cc(C)on1	i	-6	12	-4	-9	13
O=C(COC(=O)c1ccc(Cl)nc1)NC1CCCCCC1	i	5	-2	-2	8	1
CC(=O)c1cccc(NC(=S)NC(=O)Cc2ccccc2)c1	i	2	-4	-5	2	7
CCN=C1SC(CC(=O)Nc2ccc3c(c2)OCO3)C(=O)N1CC (stereo not given)	i	-5	28*	1	-19	-4
COc1ccc2c(c1OC)C(=O)OC2n1c(O)c(N=NC(C)=O)c2ccccc21 (stereo not given)	i	-1	-4	-2	4	6
C=CCNC(=O)N1CCc2[nH]c3ccc(F)cc3c2C1	i	4	-11	24*	-1	-4
O=S(=O)(/C(=C/c1ccc(C(F)(F)F)cc1)c1nc2ccccc2[nH]1)c1ccccc1	u	8	-12	-6	19	-8
CCc1nc2ccccc2c(C(=O)OCc2nc3ccccc3c(=O)[nH]2)c1C	i	-3	17	-1	-9	5
COc1ccc(C(=O)C2CCCN(C(=O)c3cccc(Cl)c3F)C2)cc1OC (stereo not given)	i	-5	18	1	-8	-4
CCN(CC)Cc1ccccc1Sc1ccccc1	i	-5	98*	-7	-26	6
Cc1ccc(-c2nc3c4ccccc4ccn3c2CC2CCCCC2)cc1	i	x	x	x	x	-7
CCN(CC)CCCNC(=O)c1cc(-c2ccccc2)c(N2CCCCC2)s1	i	-1	55*	-9	-25	21
Cc1ccccc1-c1nnc(-c2ccc(Cl)cc2)o1	i	-3	-13	-4	8	24
O=C1/C(=C\c2ccc(O)cc2)SC(=S)N1c1cccnc1	i	6	19	17*	-10	-7
O=C(/C=C/c1ccccc1)NC(=S)NNC(=O)c1cccnc1	i	-4	-10	4	8	36*
Cc1ccc(C(=O)NC(=S)Nc2ccccc2C(F)(F)F)c(C)c1	i	18	-2	-3	4	32*
SMILES	Myeloid diff MLP	ATG4B inh	CHRM1 antagonist	M1 ag	M1 PAM	SKN-1 inh
NC(=S)NNC(=O)C12CC3CC(CC(C3)C1)C2	i	-1	23*	29*	-6	2
Cn1nccc1C(=O)NC1CCCc2c1cnn2-c1ccc(C(C)(C)C)cc1 (stereo not given)	i	-7	34*	1	-8	11
Cc1ccc(S(=O)(=O)NCCC(=O)N2CCC(C(N)=O)CC2)cc1C	i	6	-20	1	24*	-15
O=C(c1ccc(Cl)c(S(=O)(=O)N2CCc3ccccc32)c1)N1CCN(c2ccccc2O)CC1	i	6	25*	-3	-14	16
Cc1ccc(C(C)(C)C)cc1S(=O)(=O)N1CCC(C(=O)N2CCN(c3ccc(O)cc3)CC2)CC1	i	-17	8	3	-1	-13
CC(=O)NC1CCCC(NC(C)=O)C1 (stereo not given)	i	1	4	-1	0	3
O=C(COC(=O)c1ccc2ncsc2c1)Nc1ccccc1Br	i	-3	-4	-2	0	-6
CCN(CC)CCNC(=O)c1ccc(NC(C)=O)cc1	+!	0	-18	-2	-1	-14
CCn1c(SCc2ccc(C(=O)Nc3cc(C)cc(C)c3)cc2)nnc1-c1ccncc1	i	-17	31*	3	-8	3
C[C@@H]1CN([C@H](C)CO)C(=O)CCCn2nncc2CO[C@H]1CN(C)Cc1cccc(C(F)(F)F)c1	i	x	21	-4	-9	7
CCOC(=O)C1CCN(C(=O)CC2(CC(=O)O)CCCC2)CC1	i	3	-8	5	8	-2
Cc1ccc(C)c(S(=O)(=O)N2CCN(C(=O)CCCc3c[nH]c4ccccc34)CC2)c1	i	-9	10	2	-4	9
COc1ccc(CNC(=O)c2cn(Cc3ccc(S(=O)(=O)N(C)C)cc3)c(=O)s2)cc1	i	x	-8	5	10	15
O=C(c1cccc(C(F)(F)F)c1)C1CCCN(C(=O)c2cc(C3CC3)[nH]n2)C1 (stereo not given)	+	27	9	0	-3	-1
CC(C)OC(=O)CN1CCN(C2c3ccccc3-c3ccccc32)CC1	i	8	-13	-6	5	38*
Cc1cccc(C)c1C(OCCN(C)C)C1CCCCC1 (stereo not given)	i	3	99*	-8	-26	1
O=C(OCc1nnc(-c2ccccc2)o1)c1cccc(S(=O)(=O)N2CCOCC2)c1	i	-5	-4	-3	4	-16
